Bioassay records deposited in PubChem BioAssay by several laboratories.
The list is not random: actives were taken first. Their share in the collection is about 6.6%.
BoNT-A LC inh2 = blocks Botulinum neurotoxin A light chain protease. multiplex microsphere protease substrate cleavage, flow cytometry. inhibition, % at 10 µM. actives 0.17% (n = 360,000). AID 588499
Anthrax LF prot = anthrax lethal factor protease inhibition. inhibition, % at 10 µM. multiplex microsphere protease cleavage assay, LF. actives 0.12% (n = 360,000). P15917
Autofluor counter = flagged as autofluorescent in microsphere protease counterscreen | AID 624483 | fluorescence intensity (test concentration not listed) | compound autofluorescence counterscreen, microsphere flow cytometry; stronger effect = higher value | actives 3.1% (n = 360,000); in the data active = fluorescence intensity above about 16000; inconclusive = no clear call, values can overlap the other calls
BoNT F protease = inhibitors of Botulinum neurotoxin F light chain protease | inhibition, % at 10 µM | Multiplex microsphere protease cleavage assay, flow cytometry | AID 588497 | actives 0.22% (n = 360,000); in the data active = inhibition above about 35%, passing the limit was not always enough; inconclusive = no clear call, values can overlap the other calls
FBA Mtb inh = inhibitors of M. tuberculosis fructose-bisphosphate aldolase; P9WQA3; inhibition, % at 1 µM; AID 588726; purified M. tuberculosis FBA, fluorescence read-out; actives 2.3% (n = 360,000); in the data active = inhibition above about 27%
GDH-TPI inh = GDH-TPI coupled enzyme inhibition counter-screen; GDH-TPI coupled enzyme counterscreen, NADH absorbance; inhibition, % at 4.8 µM; actives 1.2% (n = 360,000); in the data active = inhibition above about 30%
Of the large screens only hits and unclear results are named; the others gave an inactive call. Rule as the data show it, unless noted: active = inhibition above about 30%; inconclusive = no clear call, values can overlap the other calls; inactive = below that.

CNc1cncc(-c2cc(C)c(O)c(C)c2)n1	none
O=C(C1CCCN(Cc2cccc(Cl)c2)C1)N1CCCCC1 (stereo unspecified)	none
Nc1ccc(-c2nc3ccc(N)cc3o2)cc1	FBA Mtb inh active, GDH-TPI inh 46
CCCCc1cc(=O)oc2c(CN3CCN(C)CC3)c(O)ccc12	FBA Mtb inh active
Cc1ccc(CS(=O)(=O)CCC(=O)NCCN(C)Cc2ccccc2)cc1	Autofluor counter 23874
CCCCOc1ccc(C(=O)N/C(=C/C=C/c2ccccc2)C(=O)NCCO)cc1	GDH-TPI inh 31
CN(C(=O)CN1C(=O)NC(c2ccccc2)(c2ccccc2)C1=O)C1CCS(=O)(=O)C1 (stereo unspecified)	none
Cc1cc(=O)oc2c(C)c(OC(C)C(=O)NCCCN3CCOCC3)ccc12 (stereo unspecified)	none
CCN(CC)CC(=O)Nc1ccccc1SCC(=O)Nc1ccsc1C(=O)OC	none
CC1(C)Cc2c(cnn2-c2ccccc2)C(=O)/C1=N\NC(=O)c1ccccc1N	none
COc1ccc(/C=N\N=C2/SC(CC(=O)O)C(=O)N2c2ccc(O)cc2)cc1OC (stereo unspecified)	GDH-TPI inh 44
CCCc1cc(=O)oc2c(C)c(OCC(=O)NC3CC(C)(C)NC(C)(C)C3)ccc12	none
COc1ccc(-c2c(NC(C)=O)n(C)c3ccccc3c2=O)cc1	BoNT-A LC inh2 inconclusive, Autofluor counter 16417, GDH-TPI inh 36
Cc1nonc1NC(=O)CSc1nnc(-c2ccoc2C)n1-c1cccc(Cl)c1	none
COc1ccc(/C=C(/NC(=O)c2ccc([N+](=O)[O-])cc2)C(=O)NCCCN(C)C)cc1	none
COc1ccc(-c2cc(=O)c3cc(C)ccc3[nH]2)cc1	none
CC(C)CNC(=O)c1c(N)n(Cc2ccco2)c2nc3ccccc3nc12	FBA Mtb inh 55
CC(C)(C)c1cc(C(F)(F)F)n2ncc(-c3ccccc3)c2n1	none
CCCCOc1ccccc1NC(=O)CSc1nnnn1C(C)(C)C	Autofluor counter 17476
CCOc1ccccc1C(=O)N1CCN(c2cccc(Cl)c2)CC1	Autofluor counter 20455
COc1cc(/C=N/NC(=O)c2nc(C)cc(C)n2)ccc1O	GDH-TPI inh 37
COc1ccc(CCNC(=O)C/C(C)=N/NC(=O)COc2ccc(C)cc2Br)cc1OC	none
Cc1ccc(C(=O)N/C(=C\c2ccc(-c3cccc([N+](=O)[O-])c3)o2)C(=O)NCCCN(C)C)cc1	GDH-TPI inh 58.6
COc1cccc(C2NC(=O)NC(C)=C2C(=O)Nc2cc(OC)ccc2OC)c1 (stereo unspecified)	Autofluor counter 17900
COc1ccc(-[n+]2c(C)cc(/C=C3\Sc4ccccc4N3C)cc2C)cc1	BoNT-A LC inh2 68.5
Cc1nn(CC(=O)NC(=O)c2ccccc2)c(C)c1[N+](=O)[O-]	none
O=C(NNC1=Nc2ccccc2SC1)c1ccc(Cl)cc1	Autofluor counter inconclusive, BoNT F protease inconclusive, GDH-TPI inh 38
Cc1cccc(C(=O)OCC(=O)N(CC(C)C)c2c(N)n(Cc3ccccc3)c(=O)[nH]c2=O)c1O	none
CCn1c(=O)cc(NC2=NCC(C)CN2c2cccc(Cl)c2)n(C)c1=O (stereo unspecified)	BoNT-A LC inh2 inconclusive, Autofluor counter 19894
CCCCn1c(N)c(N(CC(C)C)C(=O)c2cc(-c3ccc(F)cc3)nc3ccccc23)c(=O)[nH]c1=O	Autofluor counter inconclusive
CC(=O)Nc1cccc2c1Cc1ccccc1-2	none
Cc1ccc(-c2ccc(=O)[nH]n2)cc1	Autofluor counter 21252
COc1cc2c(cc1OC)-c1cc(OCCN3CCOCC3)nc(=O)n1CC2	FBA Mtb inh active, GDH-TPI inh 32
Cc1ccccc1C(=O)NC1CCN(C(=O)Nc2ccccc2Cl)CC1	none
COc1ccc(/C=N/NC2=NS(=O)(=O)c3ccccc32)cc1OC	GDH-TPI inh 35
S=C(NN=C(c1ccccc1)c1ccccn1)N(Cc1ccccn1)Cc1ccccn1	BoNT-A LC inh2 51.4, Anthrax LF prot 43.0, BoNT F protease 42.5
CCCCOc1ccc(C2OC34CCCCC3C(C#N)(C#N)C2(C#N)C(=N)O4)cc1 (stereo unspecified)	FBA Mtb inh 73.1
Cc1ccn(C(=O)c2ccc(NC(=O)C3CC3)cc2)n1	none
CC(=O)Nc1ccc(S(=O)(=O)NC2(C(F)(F)F)NC(=O)N(c3ccccc3F)C2=O)cc1 (stereo unspecified)	none
CCn1c(CC(=O)Nc2ccc(C)cc2)nnc1SCC(=O)NCCc1ccccc1	Autofluor counter 24526
O=C(NNC(=O)c1cc(-c2ccc(Cl)cc2)nc2ccccc12)c1csc(N2CCOCC2)n1	none
CCCOc1ccc(C(=O)NC(C)C(=O)O)cc1 (stereo unspecified)	Autofluor counter 21313
Cc1coc2cc3oc(=O)c(Cc4ccccc4)c(C)c3cc12	none
CCCCC(CC)C(=O)NCCc1ccc(S(N)(=O)=O)cc1 (stereo unspecified)	Autofluor counter 23826
CCc1ccc(/C=C2\SC(N3CCCC3)=NC2=O)cc1	none
Cn1c(=O)c2c(ncn2CCCc2ccccc2)n(C)c1=O	Autofluor counter 20359
CC(=O)c1sc(Nc2nc3cc4c(cc3s2)OCO4)nc1C	none
CCOC(=O)COc1nc(-c2ccc(C)cc2)cc(-c2ccco2)c1C#N	BoNT F protease inconclusive
COc1cccc(OCCn2ccnc2)c1	Autofluor counter 23533
CCOC(=O)/C(=N\Nc1ccccc1)S(=O)(=O)c1ccccc1	Autofluor counter 23295, GDH-TPI inh 31.0
COc1ccc(C(=O)N2CCCC(O)C2)cc1OC1CCN(C(C)C)CC1 (stereo unspecified)	none
COc1cc(/C=N/NC(=S)NC2CC3CC2C2C=CCC32)ccc1O (stereo unspecified)	GDH-TPI inh 37 (no result: BoNT-A LC inh2, Anthrax LF prot, Autofluor counter, BoNT F protease)
CCOc1cc(/C=N/Nc2nc(N3CCCC3)nc(N3CCCC3)n2)ccc1O	GDH-TPI inh 36
CC(c1ccc(F)cc1)n1c(-c2cccs2)n[nH]c1=S (stereo unspecified)	none
COc1ccc(OC)c(C=NNC(=O)c2ccccc2NS(=O)(=O)c2cccs2)c1	GDH-TPI inh 31
O=C(NNC(=O)c1nn(-c2ccc(F)cc2)ccc1=O)c1ccc(Cl)cc1	BoNT F protease inconclusive
Cc1cccc(OC(C)C(=O)N/N=C\c2ccncc2)c1 (stereo unspecified)	none
CCOC(=O)C1CCN(Cc2cn[nH]c2-c2ccccc2)CC1	Autofluor counter 20102
O=C(N/N=C/c1ccc2cccc(OCc3ccccc3)c2n1)c1ccc(Br)cc1	none
COc1ccc(-c2nc(C#N)c(NCc3ccc(C)cc3)o2)cc1OC	FBA Mtb inh 144
Cc1ccccc1NC(=O)CCCC(=O)c1ccccc1	none
Cc1cc(=O)n(-c2ccc3ccccc3n2)[nH]1	Autofluor counter 17043
COc1cccc(/C=N/NC(=O)CC2C(=O)NN=C2C)c1O (stereo unspecified)	Autofluor counter 20430
CC1(Cc2ccc(S(C)(=O)=O)cc2)C(=O)Nc2ccc(Cl)cc21 (stereo unspecified)	none
COc1ccc(CNC(=O)c2cc(-c3ccco3)on2)cc1	Autofluor counter 20809
